COUP-TFII inh: blocks human COUP-TFII nuclear receptor; P24468; HEK293T NGFI-A luciferase reporter, luminescence; inhibition, % at 8.6 µM; 0.7% of 370,000 active; AID 686940;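 active = inhibition above a per-plate cutoff, mean inhibition of test wells between control levels plus 3 SD, cut at about 38% in these data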;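 note: cells cotransfected with COUP-TFII expression vector driving the NGFI-A reporter; 0% = median of COUP-TF2 test wells and 100% = reporter-only cells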
NR5A2 inv ag: suppresses constitutive activity of human LRH-1; inhibition, % at 3.6 µM; HEK293T StAR-luciferase reporter, LRH-1 transfected, 24 h; 0.13% of 360,000 active;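 active = inhibition above the mean inhibition of all tested compounds plus 3 SD, cut at about 73% in these data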;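 note: 0% = DMSO wells and 100% = reporter-only cells lacking LRH-1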
Target sequence (O00482 whole entry, looked up): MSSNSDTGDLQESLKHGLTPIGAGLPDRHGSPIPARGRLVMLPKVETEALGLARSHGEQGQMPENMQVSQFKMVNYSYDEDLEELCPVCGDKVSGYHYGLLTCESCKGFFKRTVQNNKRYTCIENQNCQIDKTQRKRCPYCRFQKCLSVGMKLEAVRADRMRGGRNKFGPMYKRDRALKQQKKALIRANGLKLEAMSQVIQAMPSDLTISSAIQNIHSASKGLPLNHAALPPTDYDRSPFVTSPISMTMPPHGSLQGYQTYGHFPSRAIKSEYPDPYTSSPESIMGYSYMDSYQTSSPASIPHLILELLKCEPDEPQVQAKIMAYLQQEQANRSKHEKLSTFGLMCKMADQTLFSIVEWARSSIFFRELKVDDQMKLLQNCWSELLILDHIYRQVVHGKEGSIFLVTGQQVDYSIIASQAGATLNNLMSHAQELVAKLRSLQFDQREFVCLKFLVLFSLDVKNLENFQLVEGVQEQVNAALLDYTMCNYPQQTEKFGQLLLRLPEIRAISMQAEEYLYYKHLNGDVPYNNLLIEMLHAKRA
SRC3 inh: human NCOA3 inhibition; HEK293 GAL4-SRC3 luciferase reporter, luminescence; inhibition, % at 3.6 µM; 0.17% of 360,000 active;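 active = inhibition above a per-campaign cutoff, the mean of all compounds plus 3 SD, cut at about 60% in these data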;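 note: 0% = DMSO-treated cells and 100% = gossypol-treated cells at 36 µM; higher means less SRC3-driven luciferase light from the GAL4 reporter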
SRC1 inh: human NCOA1 inhibition. HEK293 GAL4-SRC1 luciferase reporter, luminescence. inhibition, % at 3.6 µM. 0.12% of 360,000 active. AID 588354;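 active = inhibition above the campaign mean plus 3 SD, with each screening campaign given its own cutoff, cut at about 60% in these data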;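 note: 0% = DMSO treated cells and 100% = gossypol at 36 µM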
Gli-Sufu antag: blocks Gli-Sufu signaling in a luciferase reporter; 0.74% of 340,000 active; AID 588413; Sufu-KO-LIGHT fibroblasts, Gli luciferase reporter luminescence; inhibition, % at 5 µM;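 active = inhibition above about 55%, limit read from the data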;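 note: 0% = DMSO-treated cells and 100% = wells with medium but no cells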
SRC2 inh: human SRC2 (NCOA2) inhibition; 0.17% of 370,000 active; inhibition, % at 9 µM; AID 651957; HEK293 GAL4-SRC2 luciferase reporter, luminescence; Q15596;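 active = inhibition above the mean inhibition of all tested compounds plus 3 SD, set per campaign, cut at about 52% in these data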;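 note: 0% = DMSO treated cells and 100% = cells given Gossypol at 36 µM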
Numbers without * were called inactive. Hits are enriched below; roughly 1.3% of the tested compounds scored in any of these assays.

For COc1ccc(CC(=O)NCc2nn(-c3ccccc3)nc2C)cc1OC the results were COUP-TFII inh -10, NR5A2 inv ag -7, SRC3 inh -5, SRC1 inh -16, Gli-Sufu antag -12 and SRC2 inh -21.
Screening CN1CCN(c2ncnc3scc(-c4ccccc4Cl)c23)CC1 returned COUP-TFII inh 24, NR5A2 inv ag 35, SRC3 inh 63*, SRC1 inh 45, Gli-Sufu antag -10 and SRC2 inh 31.
Screening COc1ccc2nc(-c3ccccn3)[nH]c2c1 returned COUP-TFII inh -45, NR5A2 inv ag -138, SRC3 inh -87, SRC1 inh -87, Gli-Sufu antag -62 and SRC2 inh -40.
For O=[N+]([O-])c1ccc(Cn2ccc3ccc(-c4ccc5ccn(Cc6ccccc6)c5c4)cc32)cc1 the results were COUP-TFII inh 13 and SRC2 inh 14.
`NC(=S)NN=Cc1nccc2ccccc12` gave COUP-TFII inh -41, NR5A2 inv ag 78*, SRC3 inh 79*, SRC1 inh 79*, Gli-Sufu antag 65* and SRC2 inh 4.
Screening CC(=O)Nc1cc(-c2cccc(NS(C)(=O)=O)c2)cn2c(-c3cccc(C(C)=O)c3)cnc12 returned COUP-TFII inh -12, NR5A2 inv ag 38, SRC3 inh 13, SRC1 inh -22 and SRC2 inh -16.
Screening Cc1nc(S(=O)(=O)N(C)c2ccccc2)c(C#N)c(C)c1Cl returned COUP-TFII inh 15, NR5A2 inv ag 14, SRC3 inh 31, SRC1 inh 18, Gli-Sufu antag -13 and SRC2 inh 54*.
Screening COC(=O)[C@]12C[C@H](CC(=O)NCC3CCCCC3)C(=O)N(Cc3ccc(Cl)cc3Cl)C1=C[C@H](C1CCCC1)O[C@@H]2C returned COUP-TFII inh 11 and SRC2 inh 17.
For CC1=CC(C)(C)Nc2ccc(OC(=O)C(C)N3C(=O)c4ccccc4C3=O)cc21 (stereo unspecified) the results were COUP-TFII inh 18, NR5A2 inv ag 12, SRC3 inh 6, SRC1 inh -8, Gli-Sufu antag 9 and SRC2 inh 63*.
`Cc1occc1-c1nnc(SCC(=O)NCc2ccc(Cl)cc2)n1-c1ccccc1` gave COUP-TFII inh -20 and SRC2 inh -14.
`O=C(OCc1cn(Cc2ccc(F)cc2)nn1)N1CCCC1` gave COUP-TFII inh 6 and SRC2 inh -8.
CCOc1ccc(-c2c(=O)n(OCc3ccccn3)c3ccccc3[n+]2[O-])cc1 was read as COUP-TFII inh -23, NR5A2 inv ag -57, SRC3 inh -17, SRC1 inh -24, Gli-Sufu antag 2 and SRC2 inh -33.
`Cc1cc(=O)c2ccccc2n1CC(=O)NCc1ccccc1` gave COUP-TFII inh 6, NR5A2 inv ag 11, SRC3 inh 21, SRC1 inh -1, Gli-Sufu antag 12 and SRC2 inh 5.
Screening COc1ccc(CN2CCC(CNC(=O)NC3CCCC3)CC2)cc1 returned COUP-TFII inh 24 and SRC2 inh 13.
For Cn1c(=O)c2cc(NC(=O)CCc3ccc(O)cc3)ccc2n1Cc1cccc(C(F)(F)F)c1 the results were COUP-TFII inh 9, NR5A2 inv ag 74*, SRC3 inh 59, SRC1 inh 44 and SRC2 inh -4.
Brc1ccc2c(c1)CN1CCCC1=N2 was read as COUP-TFII inh 11, NR5A2 inv ag 45, SRC3 inh 39, SRC1 inh 61*, Gli-Sufu antag -8 and SRC2 inh -1.
CCCCCCCCCCCCCCCC[n+]1ccc(/C=N/O)cc1 was read as COUP-TFII inh 38*, NR5A2 inv ag -2, SRC3 inh 17, SRC1 inh -8, Gli-Sufu antag 73* and SRC2 inh -17.
For CCOc1cc(CNCCc2ccc(S(N)(=O)=O)cc2)ccc1OCc1ccccc1 the results were COUP-TFII inh -13, NR5A2 inv ag -5, SRC3 inh 10, SRC1 inh 1, Gli-Sufu antag 46 and SRC2 inh -2.
`CCN(CC)CCn1nc2c3c(cccc3c1=O)-c1ccccc1-2` gave COUP-TFII inh -66, NR5A2 inv ag 77*, SRC3 inh -52, SRC1 inh 73*, Gli-Sufu antag 47 and SRC2 inh -198.

Source: PubChem BioAssay
